High-throughput results: PubChem BioAssay, National Center for Advancing Translational Sciences (NCATS)
A549 tox: counter-screen for Nrf2 inhibitors: cytotoxicity in A549 cells; actives 0.16% (n = 390,000); Potency, µM (series often up to 46 µM), for inactives: at the top dose activity change, negative = cytotoxicity, hits mostly inhibitors; A549 ARE-Fluc cells, CellTiter-Fluor viability, 18-24 h; also: % is scaled to controls: 0 for no effect and ±100 for the full control effect
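A549 ARE-Fluc cells in 5% FBS OPTI-MEM, 5000 cells/well, rested 2 h then exposed to compounds in concentration-response for 18-24 h at 37 °C. Viability by CellTiter-Fluor fluorescence (Ex 405/Em 525) after 30 min; luciferase luminescence (BugLite, 15 min, RT) read afterwards.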
HepG2 tox: HepG2 cytotoxicity, counter-screen for TGF-b inhibitors; actives 0.76% (n = 410,000); HepG2 CAGA-GFP viability, ATP luminescence, 18 h; Potency, µM (highest dose often 46.1 µM), for inactives: top-dose activity change, negative = cytotoxicity, usual class: cytotoxic
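CellTiter-Glo luminescence gave cytotoxicity after 18 hours at 37 degrees C. The cells were HepG2 CAGA-GFP in 1% FBS DMEM, stimulated with 500 pg/mL TGF-beta after compound addition. %Activity was normalised to no-cell wells (complete cell-killing) and DMSO (no toxicity), and curves were fitted and classified.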
TGFb inhibitor: blocks TGF-b signaling; HepG2 CAGA-GFP TGF-b/SMAD3 reporter, GFP fluorescence, 18 h; TGF-beta stimulated, 500 pg/mL final; Potency, µM (top dose mostly 46.1 µM), for the others: top-dose activity, negative = inhibition, usual class: inhibitors; actives 1.2% (n = 410,000); AID 588855; also: % is scaled to controls: 0 for no effect and ±100 for the full control effect; nearly all actives have a fitted effect of over 65% in size
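TGF-beta reporter screen: HEPG2 CAGA-GFP, 1% FBS, 500 pg/mL TGF-beta final, 18 h; per-cell GFP summed per well; curves fitted and categorized by class.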
Nrf2 activator: Nrf2 pathway activation; Potency, µM (top dose mostly 46.1 µM), inactives show at the highest dose activation, usual class: activators; actives 0.31% (n = 410,000); AREc32 ARE-luciferase reporter (MCF7-derived line), luminescence, 24 h; also: % of control where 0% means no effect; nearly all actives have a fitted effect of over 65% in size
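Luciferase luminescence (Steady-Glo, 30 min at room temperature) served as the read-out of ARE activation in AREc32 cells treated with compounds for 24 hr at 37 deg C.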
Nrf2 inh: inhibitors of Nrf2 signaling; Potency, µM (titrated, usually from 46 µM), inactives show top-dose activity change, negative = inhibition, actives largely listed as inhibitors; A549 ARE-Fluc reporter, luciferase luminescence, 18-24 h; actives 2.1% (n = 360,000); AID 504444; also: % is scaled to controls: 0 for no effect and ±100 for the full control effect; nearly all actives have a fitted effect of over 60% in size
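Nrf2 activity is the BugLite luminescence, read 15 min after reagent at room temperature, following CellTiter-Fluor cytotoxicity readout (30 min, 37C). Compound titrations were applied for 18-24 h to 5000 A549 ARE_Fluc cells/well in 5% FBS OPTI-MEM.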
* marks the source's active call; other numbers are inactive results; ? = inconclusive; . = no result given. Shown are actives, neighbours in structure and some others; about 3.6% of the full set was active somewhere. Calls follow the shape of the dose curve; as a rule, active = well fitted curve in the direction sought with a large enough effect; inconclusive = small, poorly fitted or top-dose-only effect, or another doubt; inactive = no such curve, though single readings can be large; an effect the other way counts as inactive or inconclusive. Potency is read from the fitted curve at half-maximal effect.

SMILES | A549 tox | HepG2 tox | TGFb inhibitor | Nrf2 activator | Nrf2 inh
O=C(CSc1nnnn1C1CC1)N1CCN(c2cccc(Cl)c2)CC1 | -7.9% | -20.3% | -22.1% | -0.3% | ?
Cc1cccc(-c2ccc3ncnc(NCc4cccs4)c3c2)c1 | -2.7% | -31.1% | ? | -0.8% | 20.6µM*
CCN1CSC(=S)N(Cc2ccccc2)C1 | 9.0% | -10.8% | -18.9% | 0.1% | 15.5%
COc1ccc(C(=O)Nc2ccc(-c3cc4ccccc4oc3=O)c(C)c2)cc1OC | -9.4% | -11.8% | -0.1% | 0.0% | 13µM*
COC(=O)c1c(NC(=O)C(Cl)Cl)sc2c1C(C(=O)OC)CC2 (configuration not stated) | -3.2% | -72.3% | 11.2µM* | 27.8% | 24.0%
COc1cccc(/C=C/C(=O)OCC(=O)N(C)CC(=O)Nc2ccccc2Cl)c1OC | -2.6% | 0.4% | -12.5% | ? | 2.4%
CC(C)n1c(O)c(N=NC(=O)CNC(=O)Cc2ccc(Cl)cc2)c2ccccc21 | -6.4% | -13.7% | -17.4% | 0.1% | -20.0%
Cc1ccc(C)c(CN2C(=O)c3ccccc3S(=O)(=O)c3ccc(C(=O)NCCCN4CCCC(C)C4)cc32)c1 (configuration not stated) | -5.2% | 11.2µM* | . | ? | 9.9%
Clc1cccc(Cl)c1CSc1nnc(/C=C/c2ccccc2)o1 | 2.1% | -5.0% | 9.9% | 1.3% | .
COc1ccccc1N(C)S(=O)(=O)c1ccc(Cl)c(C(=O)NCC2(N(C)C)CCCCC2)c1 | 0.8% | -14.4% | -15.5% | 0.5% | 12.3%
Oc1cccc2ccc(/C=C/c3c(F)cccc3Cl)nc12 | 0.7% | -9.7% | ? | 1µM* | 29.9%
CC1CC(C)CN(CCCNS(=O)(=O)c2cc(Br)cc3c2N(C(=O)C2CC2)CC3)C1 (configuration not stated) | 1.9% | 3.98µM* | 10.7% | -0.4% | 12.5%
CC(=O)Nc1cccc(C(=O)/C=C/c2ccc(F)cc2)c1 | 3.4% | 12.6µM* | ? | -1.3% | -3.5%
COc1ccc(CN(C)C(=O)CCC(=O)N2CCN(S(=O)(=O)c3ccc(Cl)cc3)CC2)c(OC)c1 | -13.9% | -19.1% | -30.5% | -0.7% | 11.6µM*
Cc1cc(C)c(C#N)c(SCCS(=O)(=O)Cc2ccc(Cl)cc2)n1 | 0.9% | -5.1% | 14.1µM* | 0.1% | -16.5%
Cc1ccc2c(c1)c(=O)c(C(=O)c1ccc3c(c1)OCO3)cn2Cc1ccc(Cl)cc1 | -14.1% | -10.2% | -5.9% | 3.0% | 23.1µM*
COC(=O)Cc1c(C)c2ccc(OCC(=O)N3CCCC(C)C3)c(C)c2oc1=O (configuration not stated) | 1.1% | -33.7% | -16.9% | -0.5% | ?
CSc1ncc(CN2CCCC(C(=O)Nc3ccc(-c4ccco4)cc3)C2)cn1 (configuration not stated) | 0.2% | 30.5% | 22.2% | ? | -2.1%
COC(=O)c1c(N2C(=O)[C@H]3[C@@H](C2=O)[C@]2(C(=O)Nc4c(C)cc(C)cc42)N2CCC[C@@H]32)sc(C)c1C | -9.0% | -22.9% | 13.2% | 4.3% | 0.0%
Cc1nc(-c2ccc(C)c(S(=O)(=O)N3CCC(C(=O)Nc4ccc(Cl)cc4)CC3)c2)no1 | -11.5% | -12.5% | ? | 5.0% | .
Cc1cc(C)c(C#N)c(SCCS(=O)(=O)c2ccc(Cl)cc2)n1 | -9.1% | 8.8% | 2.5% | ? | ?
C[C@H](CO)N1C[C@H](C)[C@@H](CN(C)C(=O)Nc2ccccc2)Oc2c(NC(=O)Nc3ccc(C(F)(F)F)cc3)cccc2C1=O | ? | -97.5% | 15.8µM* | -3.1% | ?
CCc1c(C#N)c(SCCC(=O)Nc2cccc(OC)c2)nc2c1C(=O)CC(C)(C)C2 | -7.0% | -0.6% | ? | 2.5% | ?
CC(=O)c1ccc(N2CCN(C(=O)Nc3ccc(C(C)C)cc3)CC2)cc1 | ? | -30.2% | -7.7% | 2.1% | 7.31µM*
COc1ccc(NC(=S)NC(=O)c2ccccc2)cn1 | 0.4% | -23.6% | -13.6% | 2.8% | ?
COc1ccc(C(N)c2nccc3cc(OC)c(OC)cc23)cc1OC (configuration not stated) | 1.2% | -4.6% | -12.4% | -0.5% | 8.3%
CCOc1ccc(/C=C/c2[nH]c(=O)[nH]c(=O)c2[N+](=O)[O-])cc1 | 2.2% | 5.6% | -6.9% | -0.4% | 0.0%
CCOc1ccc(N(CC(=O)Nc2cccc(Cl)c2)S(=O)(=O)c2c(C)noc2C)cc1 | ? | -11.9% | ? | 0.2% | 23.1µM*
